In PubChem BioAssay:
Active and inactive are the calls of the source. Unless noted, the rule behind the calls is not given here.

What was measured:
[1] = tested on: Wnt5a (protein binding on small-molecule microarray); experiment: Wnt5a binders on small-molecule microarray, primary screen, biophysical, 635/667 nm fluorescence (AID 1142); settings: 635 nm fluorescence, higher = more signal;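 note: fluorescence read at 667 nm with signal to noise per printed feature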
[2] = cell viability in Huh7 cells, primary screen, cytotoxicity control for HCV replication inhibitor project, CellTiter-Glo luminescence, basal, 48 h (AID 1143); settings: Huh7 HCV replicon, higher = more signal, called active from +8 up or from −8 down;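 note: Huh7 hepatoma cells carrying a hepatitis C replication reporter with no stimulus; test concentration not given here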
[3] = P. aeruginosa biofilm formation inhibitors, primary screen, PAO1 strain, BacTiter-Glo luminescence, LB-PBS (AID 1144); settings: 12 h, higher = more signal
[4] = CREB reporter modulators without forskolin, primary screen, cell-based, PC12, CRE-LacZ reporter, unstimulated (AID 1145); settings: no forskolin, luminescence, 4.5 h, higher = more signal, called active from +8 up or from −8 down
[5] = CREB reporter modulators under forskolin, primary screen, cell-based, PC12, CRE-LacZ reporter, forskolin-stimulated (AID 1146); settings: luminescence, 4.5 h, higher = more signal, called active from +8 up or from −8 down;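 note: PC12 cells with 6xCRE LacZ reporter stimulated by forskolin 10 µM; beta-galactosidase reporter signal reflecting CREB driven transcription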
[6] = molecular target: Streptavidin (Streptomyces avidinii) (UniProt P22629); experiment: streptavidin binders on small-molecule microarray, primary screen, artefact control for SMM compound annotation, biophysical, 635/667 nm fluorescence (AID 1147); settings: streptavidin binding, higher = more signal;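 note: signal reflects streptavidin binding to arrayed compounds as a control protein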
[7] = small-molecule binders of probe aInhba, primary screen, biochemical, small-molecule microarray, 635/667 nm fluorescence (AID 1148); settings: higher = more signal;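 note: score merges 667nm spot fluorescence with signal-to-noise for antibody binding to printed compounds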
[8] = molecular target: Torsin-1A (Homo sapiens) (UniProt O14656); experiment: torsin A binders from cell lysate, primary screen, small-molecule microarray, wild-type, 635/667 nm (AID 1149); settings: COS7 hTOR1A-WT lysate, 635 nm fluorescence, higher = more signal
[9] = molecular target: Torsin-1A (Homo sapiens) (UniProt O14656); experiment: small-molecule binders of mutant TOR1A in lysate, primary screen, cell lysate, small-molecule microarray, COS7 lysate, 635/667 nm fluorescence (AID 1150); settings: COS7 hTOR1A mutant lysate, 635 nm fluorescence, higher = more signal;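 note: score pools 667 nm emission and signal to noise measuring lysate protein binding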
[10] = tested on: Sonic hedgehog protein (Shh); experiment: small-molecule binders of Shh protein, primary screen, biochemical, small-molecule microarray, 635/667 nm fluorescence (AID 1151); settings: small-molecule microarray binding, 635 nm fluorescence; higher = more signal;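 note: Shh protein binding to compounds spotted on small-molecule microarray slides; score combines spot fluorescence intensity with signal-to-noise across triplicate slides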

Sequence of Torsin-1A (Homo sapiens) (O14656 whole entry, looked up): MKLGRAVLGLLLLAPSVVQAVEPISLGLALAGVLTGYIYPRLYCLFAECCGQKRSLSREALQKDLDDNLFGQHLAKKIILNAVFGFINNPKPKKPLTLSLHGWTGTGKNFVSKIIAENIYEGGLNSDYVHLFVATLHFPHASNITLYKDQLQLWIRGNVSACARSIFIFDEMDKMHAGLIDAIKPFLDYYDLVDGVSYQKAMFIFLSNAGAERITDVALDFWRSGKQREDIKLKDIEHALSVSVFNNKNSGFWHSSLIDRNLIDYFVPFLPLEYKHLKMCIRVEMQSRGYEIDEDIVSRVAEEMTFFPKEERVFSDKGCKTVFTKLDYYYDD
Sequence of Streptavidin (Streptomyces avidinii) (P22629 whole entry, looked up): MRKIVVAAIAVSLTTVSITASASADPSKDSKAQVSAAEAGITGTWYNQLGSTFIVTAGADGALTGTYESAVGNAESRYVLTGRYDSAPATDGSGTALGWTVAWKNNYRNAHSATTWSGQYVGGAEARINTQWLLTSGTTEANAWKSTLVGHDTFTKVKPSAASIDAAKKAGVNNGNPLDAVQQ

Row | Structure (SMILES) | composite z-score [1] | z-score [2] | z-score [3] | z-score [4] | z-score [5] | composite z-score [6] | composite z-score [7] | composite z-score [8] | composite z-score [9] | composite z-score [10]
1 | COC(=O)[C@H](C)NC(=O)CCC1CC(OC(=O)NCc2cccc3ccccc23)CC2(CCCC(COC(=O)NCC3CCCCC3)O2)O1 (stereo not given in full) | 0.835 | -0.426 (inactive) | -0.803 (inactive) | 0.91 (inactive) | 1.76 (inactive) | 0.688 | 0.0543 | 1.02 | 1.05 | 1.43
2 | O=C(NN=C1C[C@@H](O)[C@@H](O)[C@@H]2[C@@H]3C(=O)N(c4cccc(Oc5ccccc5)c4)C(=O)[C@@H]3CC[C@H]12)OCc1ccccc1 | -0.132 | -1.24 (inactive) | 1.3 (inactive) | -0.0199 (inactive) | 0.0693 (inactive) | 1.68 | -0.128 | 0.0142 | -0.104 | -0.689
3 | C#CCCCON=C1C[C@@H](O)[C@@H](O)[C@@H]2[C@@H]3C(=O)N(CCC(=O)OCC)C(=O)[C@@H]3CC[C@@H]12 | 0.109 | 0.402 (inactive) | -0.262 (inactive) | 1.15 (inactive) | -0.0962 (inactive) | 0.842 | 0.027 | -0.343 | 0.612 | -0.948
4 | COCCCNC(=O)[C@@]1(C)c2ccccc2C(=O)N(Cc2ccc(OC(F)(F)F)cc2)[C@H]1c1ccc(CO)cc1 | -0.0685 | -1.27 (inactive) | -0.27 (inactive) | 0.585 (inactive) | -0.0912 (inactive) | -0.773 | 0.185 | 0.13 | -0.17 | -0.32
5 | CC(=O)OC[C@H]1O[C@H](CC=NOC[C@@H](C)[C@H](OCc2ccccc2)C(C)C)C=C[C@@H]1OC(C)=O | -0.0373 | -0.23 (inactive) | -0.369 (inactive) | 2.04 (inactive) | 0.494 (inactive) | -0.0152 | -0.0504 | -0.0387 | 0.0881 | 0.583
6 | C=C(/C(=C/C[C@H](OC(=O)c1ccncc1)c1ccc(OCCO)cc1)c1cnc2ccccc2c1)C(C)C | 1.32 | -2.02 (inactive) | -0.295 (inactive) | 6.42 (inactive) | -0.429 (inactive) | 1.3 | 0.0471 | 1.12 | 0.551 | 2.16
7 | COCCNC(=O)OCC1CCCC2(CC(OC(=O)NCCc3ccc(F)cc3)CC(CCC(=O)N[C@@H](C)C(=O)OC)O2)O1 (stereo not given in full) | 0.156 | -0.126 (inactive) | 0.252 (inactive) | 0.374 (inactive) | -0.448 (inactive) | 0.753 | -0.128 | 0.267 | -0.0343 | 1.09
8 | C[C@@H]1CC[C@H]2C(=O)O[C@H](COc3ccc(C(C)(C)C)cc3)CN2[C@H]1c1ccc(Br)cc1 | -0.131 | -0.443 (inactive) | -0.301 (inactive) | 0.262 (inactive) | 0.203 (inactive) | 0.102 | -0.17 | -0.175 | -0.142 | 0.348
9 | O=C1[C@H]2[C@H]3[C@H](O)[C@H](O)CC(=NO[C@@H]4O[C@H](CO)[C@@H](O)[C@H](O)[C@H]4O)[C@H]3CC[C@H]2C(=O)N1C1CCCCC1 | -0.0314 | 0.582 (inactive) | 0.423 (inactive) | -0.0175 (inactive) | 0.234 (inactive) | -0.534 | -0.0313 | 1.03 | 0.843 | 0.61
10 | CCCC[C@H]1OB(O)C[C@H]2C1=C(C)C[C@H]1C(=O)N(C)C(=O)[C@H]12 | 0.224 | 0.0813 (inactive) | -0.0729 (inactive) | -0.237 (inactive) | 1.23 (inactive) | -0.174 | -0.0221 | 0.697 | -0.102 | 0.948
11 | COC(=O)C1(C)C=C2C(=C(c3ccccc3)C(=O)C2C)CN1 (stereo not given) | 0.0106 | -0.266 (inactive) | -0.426 (inactive) | 0.593 (inactive) | -0.0287 (inactive) | -0.153 | 0.12 | -0.366 | -0.367 | -0.593
12 | CC(C)OC(=O)C=C1C[C@@H](c2ccc(C#N)cc2)O[C@@H](c2ccc(C#N)cc2)O1 | 0.923 | -2.6 (inactive) | 0.618 (inactive) | 2.74 (inactive) | 0.421 (inactive) | 0.77 | 0.165 | 1.99 | 2.06 | 0.292
13 | COCCCNC(=O)[C@@]1(CCS(=O)(=O)c2ccccc2)N=C(c2ccc(OCCCO)cc2)O[C@H]1c1ccccc1 | 0.68 | -1.7 (inactive) | -0.701 (inactive) | 0.951 (inactive) | 0.353 (inactive) | 0.188 | 0.38 | 1.45 | 2.73 | -0.766
14 | C[C@H]1Cc2c(-c3ccccc3)nc3c(c2CO1)CN(CCOc1ccccc1)CC3 | 0.379 | -0.239 (inactive) | -0.888 (inactive) | 2.92 (inactive) | -1.46 (inactive) | 0.277 | -0.0313 | 0.132 | 0.565 | 1.17
15 | CCOC(=O)[C@H](CC(C)C)NC(=O)CCC1CC(OC(=O)NCc2cccc3ccccc23)CC2(CCCC(COC(=O)NCCN3CCOCC3)O2)O1 (stereo not given in full) | 0.201 | -0.293 (inactive) | -0.677 (inactive) | -0.164 (inactive) | 1.14 (inactive) | 0.308 | -0.0494 | 0.0423 | 0.765 | 0.717
16 | COCC1=C2[C@@H](CCc3ccccc3)OB(O)C[C@@H]2n2c(=O)n(-c3ccccc3)c(=O)n2C1 | 0.102 | -0.405 (inactive) | 0.523 (inactive) | 2.22 (inactive) | -0.714 (inactive) | -0.324 | -0.082 | -0.0531 | -0.066 | 0.966
17 | C=COC[C@H]1CN2[C@@H](CC[C@@H](C)[C@@H]2c2ccc(Br)cc2)C(=O)O1 | 0.52 | -0.443 (inactive) | -1.13 (inactive) | 1.59 (inactive) | -0.212 (inactive) | -0.0488 | 0.027 | 0.594 | 0.0658 | 1.2
18 | COCCOC(=O)N1C(=O)[C@@]2(c3cc(C#CCNC(N)=O)ccc31)[C@H](c1ccccc1OCCO)N1[C@H](c3ccccc3)[C@H](c3ccccc3)OC(=O)[C@H]1[C@@H]2C(=O)N1CCN(c2ncccn2)CC1 | 0.734 | -1.96 (inactive) | -0.897 (inactive) | -0.465 (inactive) | 2.16 (inactive) | 0.29 | 0.0497 | 0.303 | 0.923 | 0.966
19 | CC(C)CON=C1[C@H]2CCn3c(=O)n(-c4ccccc4)c(=O)n3[C@H]2[C@H](O)[C@@H]2O[C@H]12 | 0.134 | 0.893 (inactive) | 0.291 (inactive) | 0.797 (inactive) | 0.148 (inactive) | -0.142 | -0.102 | 0.235 | 0.189 | 0.445
20 | COCCOC(=O)N1C(=O)[C@@]2(c3cc(C#Cc4ccc(OC)cc4)ccc31)[C@H](c1ccc(O)cc1)N1[C@H](c3ccccc3)[C@H](c3ccccc3)OC(=O)[C@H]1[C@@H]2C(N)=O | 0.586 | -2.75 (inactive) | -0.97 (inactive) | -0.752 (inactive) | -0.94 (inactive) | 0.417 | -0.0947 | 0.187 | 0.825 | 1.44
21 | CC=CC1=C(CO)[C@H](O)[C@H]2O[C@H]2[C@H]1O | 0.261 | 0.678 (inactive) | 1.58 (inactive) | 0.292 (inactive) | 0.798 (inactive) | 0.082 | -0.0719 | 0.769 | -0.0205 | 1.14
22 | CC(C)NC(=O)[C@@]1(C)c2ccccc2C(=O)N(Cc2cc(F)cc(C(F)(F)F)c2)[C@H]1c1ccc(CO)cc1 | 0.646 | -0.527 (inactive) | -0.699 (inactive) | 0.648 (inactive) | -0.237 (inactive) | 0.0926 | 0.2 | 0.411 | 0.916 | 0.903
23 | CCOC(=O)CCN1C(=O)[C@H]2[C@H]3[C@H](O)[C@H](O)CC(=NOCc4ccccc4)[C@@H]3CC[C@H]2C1=O | -0.0682 | -1.25 (inactive) | 0.324 (inactive) | -0.294 (inactive) | 0.0433 (inactive) | 0.115 | -0.186 | 0.434 | 0.496 | 0.612
24 | c1ccc(C2NCCc3c2[nH]c2ccccc32)cc1 (stereo not given) | -0.18 | -0.92 (inactive) | -0.0191 (inactive) | -0.253 (inactive) | -1.11 (inactive) | -0.26 | -0.101 | 0.586 | 0.462 | -0.12
25 | COCCCNC(=O)[C@]1(Cc2ccccc2)N=C(c2ccc(OCCCO)cc2)O[C@@H]1c1ccccc1 | 0.424 | -2.94 (inactive) | -0.0581 (inactive) | 0.423 (inactive) | -1.36 (inactive) | 0.661 | 0.142 | 0.445 | 0.992 | -0.521
26 | Cc1cc2c(nc1C)CCCN2CC(O)CN1CCN(C)CC1 (stereo not given) | -0.168 | -1.28 (inactive) | 0.816 (inactive) | -0.613 (inactive) | -0.91 (inactive) | 0.549 | 0.198 | 0.679 | 0.528 | 0.672
27 | COc1ccc(O[C@H]2C=C[C@@H](c3ccccc3)O[C@@H]2COC(=O)N2CCCCC2)cc1 | -0.19 | -0.259 (inactive) | 0.615 (inactive) | 0.929 (inactive) | 0.197 (inactive) | -0.221 | -0.108 | 0.205 | 0.125 | 0.147
28 | COc1ccc([Si](C)(C)[C@H]2[C@H](CCO)O[C@@]3(C(=O)N(Cc4cccc(NC(=O)[C@H](C)O)c4)c4ccccc43)[C@@H]2C)cc1 | 0.209 | -7.96 (inactive) | -1.52 (inactive) | 3.1 (inactive) | -0.878 (inactive) | 0.394 | -0.0468 | 0.715 | 0.916 | 1.98
29 | C[C@@H]1C=CCC(=O)OC[C@H](C)C(=O)OC[C@H]2O[C@H]1C=C[C@H]2O | 0.263 | 0.196 (inactive) | -0.0585 (inactive) | -0.2 (inactive) | 0.165 (inactive) | -0.392 | -0.105 | -0.0292 | 0.188 | 1.09
30 | CCCCc1nc2c(c3c1C[C@H](C)OC3)CN(CCC(C)C)CC2 | 0.122 | -0.262 (inactive) | -0.578 (inactive) | 7.7 (inactive) | -1.14 (inactive) | 0.0392 | -0.0074 | 0.888 | 0.622 | 0.992
